Screening results as filed in PubChem.
DRD3 agonist: activates the human D3 dopamine receptor | AID 652048 | P35462 | actives 0.58% (n = 410,000) | max activation, % | D3R DiscoveRx beta-arrestin cells, luminescence, 90 min; in the data active means max activation above about 30%; further: 0% is about no effect
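Cells at 1500/well, incubated overnight, then treated with pinned compounds (dopamine as control) for 90 min at 37 degrees C. DiscoveRx reagent added for 30 - 60 minutes at room temperature; luminescence read.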
B2AR arrestin: beta2AR (human) beta-arrestin recruitment activity; AID 492947; actives 0.02% (n = 330,000); beta-arrestin recruitment to beta2AR, cell-based reporter; P07550; Potency, µM (top dose mostly 46.1 µM), without a hit: at the top dose activation, hits mostly activators;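 further: potency means the concentration at half of the fitted maximal effect; 0% = DMSO controls and full agonism = EC100 isoproterenol or metaproterenol; nearly all actives have a fitted effect of over 65% in size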
RGS4 inh: inhibitors of human regulator of G protein signaling 4; Transcreener GDP fluorescence polarization, RGS4-accelerated GTP hydrolysis; Potency, µM (titrated, usually from 114 µM), for the others: at the highest dose activity change, negative = inhibition, usual class: inhibitors; actives 0.039% (n = 390,000); AID 504845; further: potency means the concentration at half of the fitted maximal effect; on the % scale 0 is the no-effect control and ±100 the full control effect; nearly all actives have a fitted effect of over 75% in size
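MLSMR compounds (23 nl, pin-transferred) preincubated 10 min at room temperature with a 500nM (2x) first reagent, then RGS4 at 900nM (2x) plus Transcreener GDP mix added; fluorescence polarization (620/688 nm) read before and after 90 min at 30 °C.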
PTHR1 ag: activates the human parathyroid hormone receptor PTHR1; HEK293 GP2 PTHR1 cells, GloSensor cAMP luminescence, 1 h; Potency, µM (top dose mostly 115 µM), for the others: at the top dose activation, usual class: activators; actives 0.075% (n = 410,000); further: potency means the concentration at half of the fitted maximal effect; nearly all actives have a fitted effect of over 55% in size
Target sequence (Q03431 whole entry, looked up): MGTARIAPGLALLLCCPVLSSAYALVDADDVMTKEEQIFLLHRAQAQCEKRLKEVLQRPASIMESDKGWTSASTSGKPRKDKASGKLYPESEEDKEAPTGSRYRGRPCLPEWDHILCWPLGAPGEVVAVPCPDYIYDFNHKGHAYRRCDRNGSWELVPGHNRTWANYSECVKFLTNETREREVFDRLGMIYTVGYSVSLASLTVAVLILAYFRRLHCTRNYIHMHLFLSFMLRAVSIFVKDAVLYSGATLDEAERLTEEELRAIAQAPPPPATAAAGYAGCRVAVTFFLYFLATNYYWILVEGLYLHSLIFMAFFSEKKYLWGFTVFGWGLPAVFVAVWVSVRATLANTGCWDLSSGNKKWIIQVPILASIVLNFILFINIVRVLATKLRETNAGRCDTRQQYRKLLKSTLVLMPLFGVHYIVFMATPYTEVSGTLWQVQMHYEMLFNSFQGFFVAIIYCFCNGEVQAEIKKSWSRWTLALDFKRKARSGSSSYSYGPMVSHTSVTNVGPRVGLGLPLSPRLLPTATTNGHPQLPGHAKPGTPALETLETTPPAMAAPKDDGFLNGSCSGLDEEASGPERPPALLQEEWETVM
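HEK-293-derived GP2 cells expressing PTHR1 and a GloSensor cAMP reporter, 3,000/well, plated overnight, given luciferin plus IBMX (each 0.5 mM as added) for 1 h at 37 °C, then compound for 1 h at 37 °C. Luminescence was read after 15 min at room temperature.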
D3 antag: blocks the human D3 dopamine receptor; P35462; actives 2.5% (n = 360,000); D3R cells, DiscoveRx beta-arrestin luminescence, antagonist mode; hits give low values; max response, negative = inhibition, %; AID 652054; in the data active means max response below about -50%; inconclusive means no clear call, values can overlap the other calls; further: on the % scale 0 is the no-effect control and ±100 the full control effect
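Cells plated overnight at 1500 cells/well, then exposed to library compounds with dopamine controls for 90 minutes at 37 degrees C. DiscoveRx reagent added for 30–60 minutes at room temperature; luminescence read, quantitative HTS format.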
BRCA1 expr act: BRCA1 expression activation. MCF7-BRCA1-FFLuc reporter, luminescence, 48 h; response scale: scaled: vehicle 0%, 10 µM genistein 100%. Potency, µM (highest dose often 46.1 µM), without a hit: at the highest dose activation, actives largely listed as activators. actives 1.1% (n = 380,000). AID 624202; further: potency means the concentration at half of the fitted maximal effect; nearly all actives have a fitted effect of over 80% in size
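Quantitative HTS in MCF7 cells stably reporting BRCA1 expression via firefly luciferase. Compound treatment lasts 48 h at 37 °C in phenol-red free MEM. Activation is expressed relative to genistein at 10 microM and DMSO.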
Starred values were filed as active, the others as inactive; i = inactive; u = inconclusive; x = not tested or not shown; ! = a repeat was not active; [ ] = dose if it differs, or a comment. Compounds with a hit are over-represented: about 3.7% of the library has one in this group of screens. Unless noted, the call rests on the fitted dose curve; in most records, active means well fitted curve in the direction sought with a large enough effect; inconclusive means small, poorly fitted or top-dose-only effect, or another doubt; inactive means no such curve, though single readings can be large; an effect the other way counts as inactive or inconclusive.

SMILES	DRD3 agonist	B2AR arrestin	RGS4 inh	PTHR1 ag	D3 antag	BRCA1 expr act
O=C(NCc1ccccn1)c1cccc(NS(=O)(=O)c2cccc(Cl)c2)c1	4.2	2.8%	23.7%	i	0.0	-2.2%
Cc1cc(C(=O)OCC(=O)NCCc2ccccc2)c2ccccc2n1	50.8*	0.1%	5.9%	-67.7%	-13.6	0.9%
COc1cnc(-c2ccccn2)nc1Sc1cccc(Cl)c1	-5.4	0.2%	-17.5%	i	-70.7*	-0.2%
CCc1ccccc1NC(=S)NC1CC2CCC(C1)N2Cc1ccco1 (stereo not drawn)	-27.2	-0.7%	29.0%	i	-53.3*	-0.3%
COC(=O)c1c(-c2ccccc2)csc1NC(=O)c1ccco1	13.9	-0.3%	-20.9%	-18.0%[57.5 µM]	15.1	5.01µM*
C[C@@H]1CN([C@H](C)CO)C(=O)CCCn2cc(nn2)CO[C@H]1CN(C)C(=O)Nc1cccc2ccccc12	6.3	x	x	-16.5%	14.4	3.7%
CC(=O)c1ccc(OC2(C)CCN(Cc3ccc4c(c3)OCCO4)C2)cc1 (stereo not drawn)	-10.2	x	x	i	-68.8*	-1.3%
Nc1ccc(CCc2nc3ccccc3o2)cc1	-20.8	-0.2%	-13.0%	-12.5%[57.5 µM]	-3.3	2.82µM*
O=C1CCN(Cc2ccccc2)C=C1C(=O)c1ccccc1	47.4*	x	-11.3%	-10.9%	-20.3	14.5%
CC1=C/C(=N\NC(=S)NCc2ccccc2)CC1	-4.4	7.08µM*	-37.2%	i	-3.0	29.8%
O=C(Nc1cccc(C(=O)O)c1)/C(=C\c1ccc2c(c1)OCO2)NC(=O)c1ccc(Br)o1	-2.6	0.0%	-25.0%	i	4.8	8.91µM*
CNC(=O)c1cccc(NC(=O)c2ccccc2OCc2ccccc2)c1	12.7	-0.6%	3.0%	-8.6%	6.0	-52.8%
Cc1cn([C@H]2C[C@H](O)[C@@H](/C=C/C(=O)NCc3ccco3)O2)c(=O)[nH]c1=O	6.5	x	x	0.4%	5.0	10.5%
O=[N+]([O-])c1cccc(-c2nnc(-c3ccc4c(c3)OCO4)o2)c1	-2.0	-2.6%	-17.8%	-29.1%	26.1	2.51µM*
O=[N+]([O-])c1ccc(O)c(/C=N/Nc2ccc(Cl)nn2)c1	-31.1	7.5%	-38.5%	-8.2%	-84.1*	u
C1CCC(OCCN2CCN(CCOC3CCCCC3)CC2)CC1	-27.0	0.3%	-6.4%	-21.1%	-63.0*	-3.3%
CC(=O)c1cc(C#N)c(SCC(=O)OC(C)(C)C)nc1C	9.9	-0.5%	10.3%	-4.9%	u	5.62µM*
Cc1ccc(Nc2nc(NCc3ccco3)nc3nccnc23)cc1C	x	x	11.1%	x	x	-15.8%
CCCCN(CC)S(=O)(=O)c1ccc(C(=O)Nc2nnc(CSC)o2)cc1	-8.1	-0.6%	-47.7%	i	-83.2*	-69.2%
COCCn1c(C)cc(C(=O)CSc2ccc(NC(C)=O)cc2)c1C	4.1	0.1%	-17.4%	-7.5%	-12.6	7.08µM*
COc1ccc(CN2CCC(C)CC2)cc1OCc1ccccc1	-25.3	-0.1%	-3.2%	i	-89.2*	7.9%
COc1ccc2sc(-c3ccc(N(C)C)cc3)c(C#CC(C)(C)O)c2c1	19.6	-1.1%	0.7%	6.8%	22.9	-17.5%
COc1ccccc1Cc1c(-c2ccco2)nc2c3ccccc3ccn12	-0.9	x	x	-37.4%	0.9	0.2%
C=C(C)CNC(=O)c1ccc2nc(Cc3ccc(OC)cc3)oc2c1	-6.4	0.0%	-12.9%	-71.5%	-26.1	10µM*
CC(=O)c1c(C)[nH]c(C(=O)COC(=O)c2ccc(Cl)nc2)c1C	10.9	-0.1%	-6.4%	-5.3%	28.6	4.4%
SMILES	DRD3 agonist	B2AR arrestin	RGS4 inh	PTHR1 ag	D3 antag	BRCA1 expr act
CCOC(=O)c1c(C)[nH]c(C)c1S(=O)(=O)NCC1CCN(Cc2ccc(C)cc2)CC1	-15.4	-0.6%	26.0%	-14.3%	-53.8*	2.0%
CCNC(=O)C1(C)CCCN(Cc2ccc(Oc3ccccc3)cc2)C1 (stereo not drawn)	-12.1	x	x	-13.5%	8.8	-0.6%
Cc1nn(-c2ccc(N3CCOCC3)nn2)c(C)c1CCC(=O)Nc1ccc(F)cc1F	74.6*	x	-23.1%	-19.2%	x	x
O=C1C(SCCO)=C(SCCO)C(=O)c2ccccc21	-66.9	-2.0%	3.36µM*	-93.8%	-136.4*	-78.7%
COc1ccccc1C1=NOC(C)(c2sc(-c3ccc(Cl)cc3)nc2C)C1 (stereo not drawn)	18.4	-0.5%	-9.3%	-28.9%	-10.0	u
CCCCN(CC)S(=O)(=O)c1ccc(C(=O)Nc2nnc(COC)o2)cc1	6.3	-0.3%	-9.8%[11.4 µM]	i	-65.0*	-37.9%
CCOC(=O)c1[nH]c(C)c(C(=O)OCC)c1C	-1.9	-0.7%	16.3%	-5.9%	-20.2	52.9%
Cc1ccc(S(=O)(=O)c2nc(-c3ccccc3Cl)oc2N2CCCCCC2)cc1	-8.2	x	-24.6%	-29.0%	x	x
COc1cccc(/C=N/NC(=O)c2[nH]nc3c2CCc2ccccc2-3)c1	-7.9	0.3%	-0.3%	-31.8%	-12.6	-56.0%
Cc1nc(-c2ccc(S(=O)(=O)Nc3ccc(C#N)cc3)cc2)co1	2.7	x	-7.6%	-69.5%	x	3.2%
Cc1ccc(C)c(N2CCN(C(=O)CCCOc3cc(=O)n(C)c4ccccc34)CC2)c1	78.9*	0.0%	-20.9%	-38.3%[57.5 µM]	29.7	-66.3%
O=[N+]([O-])c1ccc(N/N=C/C=C/c2ccco2)cc1	-19.7	x	u	-22.1%	-57.2*	u
C[C@H]1C=C2C=C[C@H](C)[C@H](CC[C@@H]3C[C@@H](O)CC(=O)O3)[C@H]2[C@@H](OC(=O)[C@@H](C)CCO)C1	x	x	-12.2%[56.9 µM]	x	x	x
COc1ccc(-c2nn(-c3ccccc3)cc2N)cc1	2.8	-0.3%	-22.8%	-34.2%	11.1	3.16µM*
C1CCN(CCC2CCCCN2)CC1 (stereo not drawn)	-6.1	x	x	i	20.0	3.6%
CC(=O)c1ccc2c(c1)N(Cc1ccccc1)C(=O)C(C)S2 (stereo not drawn)	-0.4	x	x	-19.1%	8.1	15.4%
CCOC1=C2CN(S(=O)(=O)c3ccc(C)cc3)C(c3ccccc3)CC2N(S(=O)(=O)c2ccccc2Cl)C(c2ccccc2)C1 (stereo not drawn)	0.3	x	x	-5.2%	16.4	x
Cc1ccc(C)c(S(=O)(=O)Nc2ccc(C(=O)N3CCOCC3)cc2)c1	-1.6	x	x	-10.2%	-51.3*	-3.4%
COc1nc(N(C)S(=O)(=O)c2ccc(C)cc2)nc(C)c1Br	9.1	0.2%	11.1%	-33.0%	32.0	-13.4%
CCCc1cc(=O)[nH]c(Nc2ccccc2O)n1	6.6	x	-13.2%	-9.5%	x	x
